From article PMC8769072, “Proteome‐scale mapping of binding sites in the unstructured regions of the human proteome” (Molecular Systems Biology, 2022)

Experiments:
[1] = molecular target: AP2B1 700-937, P63010
[2] = molecular target: ANKRA2 142-313, Q9H9E1
ANKRA2 142-313, Q9H9E1, sequence (Q9H9E1 142-313): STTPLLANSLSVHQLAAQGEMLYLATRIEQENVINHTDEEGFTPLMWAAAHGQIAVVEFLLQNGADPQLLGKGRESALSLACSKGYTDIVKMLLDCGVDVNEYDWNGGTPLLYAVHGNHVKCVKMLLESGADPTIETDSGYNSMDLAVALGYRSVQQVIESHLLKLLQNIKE

AP2B1 700-937, P63010, sequence (P63010 700-937): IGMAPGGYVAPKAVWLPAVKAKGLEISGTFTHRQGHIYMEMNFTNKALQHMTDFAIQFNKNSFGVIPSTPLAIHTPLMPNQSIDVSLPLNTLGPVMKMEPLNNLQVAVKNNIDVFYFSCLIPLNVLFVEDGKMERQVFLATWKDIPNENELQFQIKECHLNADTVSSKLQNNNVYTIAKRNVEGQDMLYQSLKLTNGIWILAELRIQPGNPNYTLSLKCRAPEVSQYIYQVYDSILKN

Binder	selected by phage display [1]	selected by phage display [2]
PEWEVAAPWGSVGPGA [GPR179, Q6PRD1]	confidence 2 (active)	–
SQEDWTTFTHDRIRQL [INPPL1, O15357]	confidence 2 (active)	–
PWVPNWELGEPPGNAP [ZNF831, Q5JPB2]	confidence 3 (active)	–
EPSTTPNNWADFSSTW [ITSN1, Q15811]	confidence 4 (active)	–
EWLYGGPWDVHVHSDL [FIP1L1, Q6UN15]	confidence 2 (active)	–
ASSPVNWAAPWANAMN [TEX13C, A0A0J9YWL9]	confidence 3 (active)	–
AESSQAVMSLPKLQQV [ZNF362, Q5T0B9]	–	confidence 4 (active)
AAKPSLPALDPMSMLF [TSHZ3, Q63HK5]	–	confidence 3 (active)
SANADFANFDAFGQSS [AGFG1, P52594]	confidence 3 (active)	–
EATEEGWASFSAELSH [OBSCN, Q5VST9]	confidence 4 (active)	–
WGEPWGEPSTPATTVD [TNRC6A, Q8NDV7]	confidence 2 (active)	–
PWTAFPKPSNSQPTSP [CGNL1, Q0VF96]	confidence 3 (active)	–
MPPSQLQLPTLPLVMV [FOXP3, Q9BZS1]	–	confidence 2 (active)
WTAWEADALFMQRDVY [ZNF532, Q9HCE3]	confidence 3 (active)	–
ALLLPDLSLHVPPGGA [ZNF513, Q8N8E2]	–	confidence 2 (active)
VPVWEPQDWQQQLVNI [NTHL1, P78549]	confidence 3 (active)	–
TGQDIAPRDSPEWVAF [FRMPD1, Q5SYB0]	confidence 3 (active)	–
LPNLPNLNLNLPAPHI [GORASP2, Q9H8Y8]	–	confidence 2 (active)
LNSPAWEASGLHWSSL [GNAS, P84996]	confidence 3 (active)	–
DSALSLPPLSLPHPHP [NTM-AS1, Q6ZSK4]	–	confidence 3 (active)
WSHWEDSALPPPSLRP [RHBDD3, Q9Y3P4]	confidence 3 (active)	–

Binder	selected by phage display [1]	selected by phage display [2]
VFPRPVLPSLTVSRVI [C16orf46, Q6P387]	–	confidence 4 (active)
EEEMEVPVLPKISLPI [NUP153, P49790]	–	confidence 2 (active)
EKPVPTLPQFTMGPNV [EFNA3, P52797]	–	confidence 3 (active)
QASLQAMSLPELSGAL [ANKS3, Q6ZW76]	–	confidence 2 (active)
PGTLLPTPGLPQFPSA [OTP, Q5XKR4]	–	confidence 2 (active)
SWAAFGDQQATESHHR [AFTPH, Q6ULP2]	confidence 3 (active)	–
ELLTVPDGWKEPAFSK [KRR1, Q13601]	confidence 3 (active)	–
AGLGGPVDFSDLPWPL [ARNTL, O00327]	confidence 2 (active)	–
TQAQAALNFGWAFSWL [C12orf71, A8MTZ7]	confidence 2 (active)	–
FTKVEHWSSFAALPWG [SLC35F4, A4IF30]	confidence 2 (active)	–
RGVEWAAFGRDLFLAS [ELP2, Q6IA86]	confidence 3 (active)	–
LSHLGQVEPVPWADAF [ANKRD11, Q6UB99]	confidence 2 (active)	–
WDVPAWESTQHPWPVA [ZNF786, Q8N393]	confidence 4 (active)	–
NPGLSWTDWPEPSLLE [PHF7, Q9BWX1]	confidence 3 (active)	–
SWEAFDSHGQESSGQL [F8A3, P23610]	confidence 2 (active)	–
NFADFSQFEVFAASNV [REPS1, Q96D71]	confidence 3 (active)	–
NLRLPSLDEQVIPARL [Q5PR19]	–	confidence 2 (active)
SMLKLPDLPQNSVKLQ [KIAA0586, Q9BVV6]	–	confidence 3 (active)
ESFGGGFADFSTLSKV [EPS15, P42566]	confidence 3 (active)	–
MSGWAEGPRMLSWAPF [TSPO2, Q5TGU0]	confidence 3 (active)	–
MSARPSLPPLPAKPAG [SERTAD4-AS1, Q5TG53]	–	confidence 2 (active)

Binder	selected by phage display [1]	selected by phage display [2]
EERLRGWEAFLNAPEA [HTATSF1, O43719]	confidence 2 (active)	–
HERDPWYSWDQPGLRL [NDUFB8, O95169]	confidence 3 (active)	–
NSISEPKGNPLAWQAF	confidence 3 (active)	–
VELPALPSLPTLPTLP [PRX, Q9BXM0]	–	confidence 2 (active)
TESWMSPLAWLEKGVN [SPAG5, Q96R06]	confidence 2 (active)	–
EKSPTDWALFTYEGNS [DBNL, Q9UJU6]	confidence 2 (active)	–
WQAFESQPAAPAVPMN	confidence 2 (active)	–
DPGAMEPWALPTWHSW [TSPOAP1, O95153]	confidence 2 (active)	–
VAAGWWAFAPPALQVL [SLCO4A1, Q96BD0]	confidence 2 (active)	–
VGLPLPPTLPSLIPFI [SALL1, Q9NSC2]	–	confidence 2 (active)
MGGAAASWAGWAVTGV [SCYL1, Q96KG9]	confidence 3 (active)	–
YTSPSLPNISLGLQAT [HDAC5, Q9UQL6]	–	confidence 4 (active)
TVGKNHEWNWAFVAFT [SLC9A2, Q9UBY0]	confidence 2 (active)	–
FDWSSFKPMGFEVSFL [ZNF292, O60281]	confidence 2 (active)	–
WPASWGFPDASSTVPS [Q96NJ1]	confidence 2 (active)	–
AEPFSSSSPTPLFPWF [KMT2A, Q03164]	confidence 2 (active)	–
ITAWEAGWNVTNAIQG [SLC32A1, Q9H598]	confidence 3 (active)	–
DSDGHTDAFVAYFADG [BBS5, Q8N3I7]	confidence 2 (active)	–
PQPKLPYLPTFPFSMP [NOBOX, O60393]	–	confidence 2 (active)
APPFPQSTFTPWASWV [SPATA31E1, Q6ZUB1]	confidence 3 (active)	–
